Data from PubChem BioAssay (NCI).
Compounds without any hit were thinned out: in the full panel of roughly 83,000, 20% have a hit.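 How to read the values: 0–100, growth inhibition (40 = 60% inhibited); 0, no net growth; -100 to 0, cell death (-40 = 40% of starting cells died; -100 = all dead).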 Calls of active or inactive are those of the source. The calls were made as follows: active = growth percent below 10; inactive = the rest.

How the values were obtained:
Assay in all cases: NCI-60 one-dose screen, 48 h (100 = growth as untreated, 0 = no growth, -100 = all killed)
Conditions in all cases: 10 µM unless noted
[1] = test system: DU-145 prostate
[2] = test system: K-562 leukemia
[3] = test system: MALME-3M melanoma
[4] = test system: MDA-MB-231 breast
[5] = test system: RXF 393 renal
[6] = test system: SF-268 CNS
[7] = test system: SF-295 CNS
[8] = test system: SF-539 CNS
[9] = test system: UACC-257 melanoma
[10] = test system: M14 melanoma
[11] = test system: HCT-15 colon
[12] = test system: HT29 colon
[13] = test system: SNB-19 CNS
[14] = test system: U251 CNS
[15] = test system: PC-3 prostate
[16] = test system: SK-MEL-5 melanoma
[17] = test system: UACC-62 melanoma
[18] = test system: LOX IMVI melanoma
[19] = test system: SK-MEL-28 melanoma

Measured: growth

O=C(NC(Cc1nnc2n(Cc3ccccc3)c(=O)c3c4c(sc3n12)CCCC4)c1ccc(Cl)cc1)c1ccccc1 (stereo not given)
inactive: [1] 96.7% | [2] 91.9% | [3] 75.4% | [4] 83.2% | [5] 34.3% | [6] 102% | [7] 71.7% | [8] 80.2% | [9] 105% | [10] 68% | [11] 68.3% | [12] 89.1% | [13] 88.5% | [14] 91.8% | [15] 97.8% | [16] 81.9% | [17] 63.1% | [18] 79.4% | [19] 103%

Cc1cc(/C=C\c2ccc3ccccc3[n+]2C)c(O)c2ncccc12
inactive: [1] 26.2% | [6] 14.1% | [9] 16.4% | [11] 27.9% | [12] 25.7% | [13] 11.9% | [15] 34.1% | [19] 25.7%
active: [2] 8.28% | [3] -4.74% | [4] 4.71% | [5] -20.3% | [7] 0.202% | [8] -36.9% | [10] -51.6% | [14] 9.3% | [16] 6.19% | [17] -26.5% | [18] -27.2%

CC(C)(C)CC(C)(C)Nc1c(-c2ccncc2)nc2cnccn12
inactive: [1] 106% | [2] 98.4% | [3] 110% | [4] 95% | [5] 93.8% | [6] 98.6% | [7] 101% | [8] 93.8% | [9] 103% | [10] 100% | [11] 97.9% | [12] 93% | [13] 97.3% | [14] 99.2% | [15] 97.7% | [16] 99.4% | [17] 92.9% | [18] 98.8% | [19] 112%

COc1cccc(-c2nn(-c3ccccc3)cc2-c2ccnc(NCCCNC(=O)Nc3ccc(Cl)c(Cl)c3)c2)c1
active: [2] -13.6% | [3] -27.1% | [4] -37.2% | [5] 9.74% | [7] -4.97% | [8] 1.74% | [9] -29.6% | [10] -52% | [11] 6.61% | [12] -36.4% | [14] -15.5% | [15] 6.51% | [16] -26.4% | [17] -29.7% | [18] -92.1% | [19] -29.2%
inactive: [1] 22.1% | [6] 13.9% | [13] 27.7%

C=C1C(=O)O[C@H]2[C@H]1CC/C(COC(=O)C(=O)c1c[nH]c3ccccc13)=C\CC[C@@]1(C)O[C@@H]21
active: [1] -31.4% | [2] -4.12% | [3] -63.1% | [4] -56.8% | [5] -89.1% | [6] -46.3% | [8] -65.3% | [9] -69.3% | [10] -57.2% | [11] -42.9% | [12] -55.3% | [14] -82.3% | [15] -66.8% | [16] -89.6% | [17] -82.2% | [18] -81.1% | [19] -54%
inactive: [7] 56.6% | [13] 30.3%

COc1cc2ncn3c(=O)c4c5c(sc4nc3c2cc1OC)CCCC5
inactive: [1] 105% | [2] 146% | [3] 89.8% | [4] 90.6% | [5] 105% | [6] 94.3% | [7] 101% | [8] 99.2% | [9] 119% | [10] 91.2% | [11] 99.9% | [12] 91.8% | [13] 93.2% | [14] 98.7% | [15] 87.6% | [16] 102% | [17] 93.4% | [18] 98.6% | [19] 106%

O=C(CC(SCc1ccccc1)c1ccccc1)c1ccccc1 (stereo not given)
inactive: [1] 95.5% | [2] 95.3% | [3] 98.5% | [4] 98.1% | [5] 86.4% | [6] 87.6% | [7] 94.1% | [8] 99% | [9] 111% | [10] 87% | [11] 74.4% | [12] 86.8% | [13] 88.6% | [14] 86.5% | [15] 88.8% | [16] 97.3% | [17] 85.3% | [18] 85.6% | [19] 105%

O=[N+]([O-])c1ccc(N2c3ccncc3Sc3ccncc32)cc1
inactive: [1] 117% | [2] 83% | [3] 122% | [4] 77.1% | [5] 83.6% | [6] 129% | [7] 103% | [8] 99.3% | [9] 113% | [10] 106% | [11] 96.5% | [12] 121% | [13] 107% | [14] 93.4% | [15] 88.1% | [16] 112% | [17] 93.2% | [18] 81.7% | [19] 115%

CCCCCCCCCCCCCCCCCC1=NCCN1CCOC1=C(Cl)C(=O)c2ccccc2C1=O
inactive: [1] 109% | [2] 21.7% | [3] 67.1% | [4] 55.9% | [5] 102% | [6] 91.2% | [7] 108% | [8] 104% | [9] 72.3% | [10] 83.1% | [11] 55.4% | [12] 65% | [13] 81.4% | [14] 66.4% | [15] 55.3% | [16] 103% | [17] 40.6% | [18] 66.6% | [19] 92.1%

CC1=CN2C(=O)C3C4=C(CCCC4)SC3N=C2CN1c1c(C)cccc1C (stereo not given)
inactive: [1] 104% | [2] 45.8% | [3] 89.7% | [4] 83.9% | [5] 67% | [6] 89.1% | [7] 81.6% | [8] 96.7% | [9] 99.4% | [10] 96.6% | [11] 49.8% | [12] 84% | [13] 104% | [15] 63.4% | [16] 87.2% | [17] 66.4% | [18] 79.2% | [19] 110%

COc1cccc(-c2nn(-c3ccccc3)cc2-c2ccnc(NCCNC(=O)Nc3cccc(C(F)(F)F)c3)c2)c1
active: [2] 2.52% | [4] -10% | [10] 7.52% | [11] 6.17% | [12] -43.6% | [17] -7.83% | [18] -77.3%
inactive: [1] 26.2% | [3] 51.2% | [5] 21.6% | [6] 35.2% | [7] 27.6% | [8] 57.7% | [9] 27.6% | [14] 19.9% | [15] 17.1% | [16] 39.2% | [19] 32.5%

COc1ccc(CN2C(=O)C(Cl)=C(Nc3cccc(C(F)(F)F)c3)C2=O)cc1
active: [8] 7.41%
inactive: [1] 84.9% | [2] 27.9% | [3] 52.1% | [4] 46.6% | [5] 23.6% | [6] 33.7% | [7] 38.1% | [9] 54.9% | [10] 63.5% | [11] 34.8% | [12] 57.1% | [13] 44.7% | [14] 28.2% | [15] 19.2% | [16] 63.3% | [17] 58.1% | [18] 25.2% | [19] 55.2%

N#Cc1c(-c2ccccc2)cc(-c2ccc(Nc3nc(Nc4ccc(F)cc4)nc(Nc4ccc(F)cc4)n3)cc2)nc1N
inactive: [1] 106% | [2] 88.8% | [3] 80.6% | [4] 73.2% | [5] 53.6% | [6] 96.1% | [7] 65% | [8] 94.5% | [9] 104% | [10] 108% | [11] 100% | [12] 94.1% | [13] 91.7% | [16] 92% | [17] 98.6% | [18] 95.5% | [19] 90.1%

CC/C=C\C[C@H](O)C/C=C1/C(=O)C=C[C@@H]1C/C=C\CCCC(=O)OC
active: [2] 2.74% | [3] 9.07% | [5] -19.6% | [7] -1.98% | [8] 7.57% | [9] -17.5% | [10] -1.46% | [11] -20.3% | [12] -54.7% | [14] -72.8% | [15] -11.3% | [16] -84.7% | [17] -40.3% | [18] -76.9% | [19] -34.3%
inactive: [1] 20.2% | [4] 11.9% | [6] 15.1% | [13] 35.2%

CCc1ccccc1NC(=O)/C(C#N)=C/c1ccc(OC)cc1
inactive: [1] 100% | [2] 99.5% | [3] 104% | [4] 105% | [5] 126% | [6] 93.8% | [7] 91.9% | [8] 108% | [9] 108% | [10] 99.1% | [11] 101% | [12] 100% | [13] 111% | [14] 106% | [15] 81.1% | [16] 96.3% | [17] 81.6% | [18] 102% | [19] 92.9%

CCN1C(=O)N(CC)C2Nn3c(s/c(=C4\C(=O)N(C)c5ccccc54)c3=O)=NC21 (stereo not given)
inactive: [1] 18.1% | [2] 14.9% | [3] 48.3% | [4] 43.6% | [6] 55.5% | [7] 52.2% | [9] 61.8% | [10] 13.1% | [11] 29.7% | [12] 74.9% | [13] 56.5% | [14] 39.7% | [15] 27.8% | [16] 36.4% | [17] 51% | [18] 55.9% | [19] 59.3%
active: [5] -17.4% | [8] 9.32%
